According to PubChem BioAssay (NCI):
This is part of a sample that, as a whole, favours compounds with a hit. Of some 83,000 tested, about 20% had one in any assay.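 Plates (96-well) were seeded with cells, treated with compound at one concentration, and incubated for 48 hours before percent growth was determined.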 Values without a mark were called inactive. The source made the active and inactive calls. How the source made its calls: active means growth percent below 10; inactive means the rest.

What follows are molecules tested on NCI/ADR-RES ovarian (assay: NCI-60 one-dose screen, 48 h (100 = growth as untreated, 0 = no growth, -100 = all killed)). Settings: 10 µM unless noted.

| SMILES | growth |
| --- | --- |
| N=c1sc(Cc2ccc(Cl)cc2)cn1CC(=O)c1ccc(F)cc1 | 73.9% |
| CCCCn1c(=O)c2c(nc3n2CCCN3CCc2ccc(OCC(=O)NCCN(CC)CC)cc2)n(CCCC)c1=O | 60.7% |
| COc1ccc(NC(=O)c2nc(-c3cc(OC)c(OC)c(OC)c3)n(-c3cccc4ccccc34)n2)cc1OC | 35.2% |
| O=C1CCc2c(sc3[nH]c(=S)n(-c4ccc(OC(F)(F)F)cc4)c(=O)c23)C1 | 12.5% |
| C[C@@]1(CCC#N)[C@H]2CC[C@@H]3[C@H]4[C@H](C(=O)/C=C/c5cccnc5)CC[C@]4(C#N)CC[C@@]3(C)[C@]2(C)CC[C@H]1C(=O)/C=C/c1cccnc1 | 65.1% |
| Cc1c(C)c2c(c(C)c1OCC(=O)O)CC[C@@](C)(CCC[C@@H](C)CCC[C@@H](C)CCCC(C)C)O2 | -28.2% [50 µM] (active) |
| O=C(NCCCNc1cc(-c2cn(-c3ccccc3)nc2-c2cccc(O)c2)ccn1)c1ccc(F)cc1 | 19% |
| Cn1c(-c2c(N)n(Cc3ccc(C(F)(F)F)cc3)c3nc(C#N)c(C#N)nc23)nc2ccccc21 | 6.65% (active) |
| Nc1nc(N)c2c(n1)NC(c1ccccc1)C1CCc3ccccc3C1=N2 (configuration not stated) | 23.9% |
| COc1ccc2[nH]c(O)c(/C=c3/cc4c(c(-c5cc(OC)c(OC)c(OC)c5)n3)=Nc3ccccc3-4)c2c1 | 39.4% |
| CCOC(=O)c1c2ncccc2n2c(=O)n(-c3ccccc3C)nnc12 | 93.3% |
| COc1cccc(C(=O)NCCCNc2cc(-c3cn(-c4ccccc4)nc3-c3cccc(OC)c3)ccn2)c1 | 22.1% |
| N[C@@H](CCCCNCC(=O)O)C(=O)O | 101% |
| CC(CCc1ccc(Cl)c(Cl)c1)NCc1ccc(C(C)(C)C)cc1 (configuration not stated) | 86.3% |
| O=Cc1ccc(O)c2ncccc12 | -1% (active) |
| CCCCOc1nc2ccccc2cc1C1CNC(=O)c2ccccc2N1 (configuration not stated) | 3.84% (active) |
| COc1ccc2occ(C3=C(c4c[nH]c5ccccc45)C(=O)N(O)C3=O)c2c1 | 99.1% |
| N#CC1=C(NC=O)Oc2c(ccc3ccccc23)C1c1ccccc1 (configuration not stated) | 20.4% |
| Fc1c[c-]c(-c2ccccn2)c(F)c1.[CH3-].[Pt+2].c1ccc(P(C[PH+](c2ccccc2)c2ccccc2)c2ccccc2)cc1 | 49.8% |
| N=C1C(c2nc(-c3ccc(Br)cc3)cs2)=C(O)CN1CC1CCCO1 (configuration not stated) | 76.3% |
| NS(=O)(=O)c1cnccc1Sc1ccncc1S(N)(=O)=O | 98.9% |
| N#Cc1c(-c2ccccn2)[nH]c(=S)[nH]c1=O | 109% |
